Measurements taken from PubChem BioAssay (NCATS).
Records with an inconclusive call do not appear. The source made the active and inactive calls. Calls come from the whole dose curve; as a rule, active = well fitted curve in the direction sought with a large enough effect; inconclusive = small, poorly fitted or top-dose-only effect, or another doubt; inactive = no such curve, though single readings can be large; an effect the other way counts as inactive or inconclusive. Starred links: 1 amine or outer side, 2 acyl side, 3 side chain; linkers in the order of their positions; H or OH if unused. Positions of bridges follow the written chain, without caps; N, C: chain ends. Non-standard residues stand in square brackets, D forms with d. Residues, ends and D or L forms follow the SMILES beside them. ξ: configuration not given here. *: point of attachment. X3 = C[C@@H](Oc1ccc([C@H](N[*:1])C(=O)[*:2])cc1)[C@]1(/C=C\C(=O)[*:3])CO1; d(aIle) = CC[C@H](C)[C@@H](N)C(=O)O; X2 = CC(C)[C@@H](O)C(C)C(=O)*; ξNMeF = CNC(Cc1ccccc1)C(=O)O; ξT = CC(O)C(N)C(=O)O; ξS = NC(CO)C(=O)O

Key:
[1] = OV-KATE Cancer Cell Toxicity qHTS against the NCATS CANVASS Library (AID 1347345)
Method in brief: (§1)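 1000 cells/well; 4 h settle; 11-pnt titration; 72 h, 37 degrees C, 5% CO2; CellTiter-Glo, 15min RT; luminescence read.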

[2] = OV-SAHO Cancer Cell Toxicity qHTS against the NCATS CANVASS Library (AID 1347348); note: nearly all actives have a fitted effect of over 55% in size
Method in brief: as §1

[3] = Panc-1005 Cancer Cell Toxicity qHTS against the NCATS CANVASS Library (AID 1347349); note: nearly all actives have a fitted effect of over 60% in size
Method in brief: as §1

[4] = SW1088 Cancer Cell Toxicity qHTS against the NCATS CANVASS Library (AID 1347350); note: nearly all actives have a fitted effect of over 75% in size
Method in brief: as §1

[5] = UWB1.289-WTBRCA1 Cancer Cell Toxicity qHTS against the NCATS CANVASS Library (AID 1347354)
Method in brief: (§2)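 Toxicity was measured as CellTiter-Glo luminescence after 72 h exposure to an 11-point compound series. Compound was added to 1000 cells/well 4 h after seeding.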

[6] = G06 Cancer Cell Toxicity qHTS against the NCATS CANVASS Library (AID 1347368); note: nearly all actives have a fitted effect of over 60% in size
Method in brief: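 Viability measured by CellTiterGlo ATP luminescence after 72 hr at 37C, 5% CO2. Canine G06 glioma cells plated at 500/well. Compounds tested as 11-point qHTS titrations.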

[7] = qHTS for Antimalaria activity screened against the NCATS CANVASS Library (AID 1347380); note: nearly all actives have a fitted effect of over 40% in size
Method in brief: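 SYBR Green fluorescence at 485/535 nm was read 18 hr after lysis. This followed a 72 hr incubation at 37C in 5% O2, 5% CO2 of Dd2-infected erythrocytes (0.3% parasitemia, 2.5% final hematocrit) with compounds titrated over 11 concentrations.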

[8] = Secretion counterscreen for inhibitors of the SERCaMP assay screened against the NCATS CANVASS Library (AID 1347390);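 note: light from luciferase secreted into medium read as a measure of general secretion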
Method in brief: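 SH-SY5Y cells expressing constitutively secreted GLuc, 1000 cells/well, attached 4 h at 37C, then exposed to compounds (0.001 - 77 uM, 11-pnt series) for 20 h. Coelenterazine added; luminescence read to flag secretory-pathway interferers.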

[9] = qHTS for inhibitors of ER calcium dysfunction: SERCaMP assay screened against the NCATS CANVASS Library (AID 1347393); note: nearly all actives have a fitted effect of over 40% in size
Method in brief: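 Thapsigargin-induced ER calcium depletion drives GLuc-SERCaMP secretion from SH-SY5Y cells; compounds given 16 h beforehand were scored by lowered coelenterazine luminescence after 4 h challenge.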

[10] = test system: Zika virus NS2B-NS3 protease (linked construct); experiment: Primary screen NINDS Rhodamine qHTS for Zika virus inhibitors (AID 1347160); note: nearly all actives have a fitted effect of over 55% in size
Method in brief: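 Single-chain NS2B-NS3 protease, 25 nM, pH 8.0; compounds preincubated 15 min. Activity: Rhodamine110 release from 1.5 microM substrate over 15 min, room temperature, data fitted to 4-parameter Hill.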

[11] = COV-362 Cancer Cell Toxicity qHTS against the NCATS CANVASS Library (AID 1347352)
Method in brief: as §2

[12] = MCF7 Cancer Cell Toxicity qHTS against the NCATS CANVASS Library (AID 1347369)
Method in brief: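 MCF7, 500 cells/well; cpds 11-pt qHTS; 72 hr, 37C/5% CO2; CellTiterGlo ATP luminescence.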

[13] = qHTS for activators of Nrf2/ARE signaling pathway screened against the NCATS CANVASS Library (AID 1347391); note: nearly all actives have a fitted effect of over 60% in size
Method in brief: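 Eleven-point qHTS, 16 h treatment of HepG2 cells carrying an ARE-driven beta-lactamase reporter; CCF4 ratio read (405 nm excitation, 460 and 530 nm emission), with CellTiter-Glo ATP luminescence for viability.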

Measured: Potency
Potency is the fitted concentration of half-maximal effect.

C/C=C(\C)C(=O)O[C@@H]1[C@@H](O)[C@@H]2O[C@H]3[C@H](O[C@@H](CCCCC)CCCCCCC(=O)CCC(=O)OC[C@@H](O2)[C@H]1OC(=O)/C=C/c1ccccc1)O[C@H](C)[C@H](OC(C)=O)[C@@H]3O
inactive: [5]
active: [1] 0.188 µM | [2] 0.0747 µM | [3] 0.0335 µM | [4] 14.9 µM | [6] 0.0047 µM | [7] 0.0375 µM | [8] 0.0767 µM | [9] 0.086 µM

CC[C@@H]1CN2CCC3(Nc4cccc(OC)c4C3=O)[C@@H]2C[C@@H]1/C(=C\OC)C(=O)OC (some centres not stated)
active: [9] 12.2 µM
not listed: [2] | [7]
inactive: all other assays above

C[C@]12CC(O)C3[C@@H](CC[C@@H]4C[C@@H](O)CC[C@]34CO)[C@@]1(O)CC[C@@H]2C1=CC(=O)OC1 (some centres not stated)
active: [11] 7.47 µM | [6] 4.18 µM | [12] 5.23 µM
inactive: [7] | [13]

C=C[C@]12C=CCN3CC[C@@]4(c5ccccc5NC(=O)[C@@H]4C1)[C@@H]32
active: [13] 20.9 µM
not listed: [6] | [7] | [9] | [10]
inactive: all other assays above

CO[C@@H](/C=C/CC/C=C/C(=O)O)[C@@H](O)[C@H](C)/C=C(\C)[C@H](O)[C@H](C)C(=O)CCCC1CC(=O)NC(=O)C1
not listed: [7] | [10]
inactive: all other assays above

C=CC(C)(C)[C@@]12C[C@H]3C(=O)N/C(=C\c4cnc[nH]4)C(=O)N3[C@@H]1Nc1ccccc12
active: [9] 34.3 µM
not listed: [10] | [13]
inactive: all other assays above

C/C(=C\[C@H](C)C(=O)C[C@H](O)CC1CC(=O)NC(=O)C1)[C@@H]1OC(=O)/C=C/CC/C=C/C=C/[C@@H]1C
active: [10] 44 µM | [2] 0.118 µM | [3] 0.0668 µM | [6] 0.0526 µM | [7] 0.941 µM | [8] 0.305 µM
inactive: [13] | [9]

CCC(=O)N[C@@H](C[C@H](C)C(Cl)(Cl)Cl)C(=O)N1C(=O)C=C(OC)[C@@H]1C[C@H](C)C(Cl)Cl
active: [9] 27.2 µM
not listed: [2] | [4] | [7] | [10]
inactive: all other assays above

C=C(C)[C@H]1C(=O)c2c3c(cc4c5c(n1c24)[C@@]1(C)[C@@H](CC[C@H]2[C@](C)(/C=C/C=C(\C)C(=O)O)[C@@H](O)CC[C@@]21C)C5)C1=CC(C)(C)OC(C)(C)[C@H]1[C@@H]3O
active: [10] 2.2 µM | [2] 11.8 µM | [3] 8.41 µM | [4] 5.95 µM | [11] 21.1 µM | [5] 18.8 µM | [7] 7.47 µM
inactive: [13] | [9]

c1ccc2nc3c(cc2c1)[nH]c1ccccc13
inactive: [1] | [4] | [11] | [5] | [12] | [7] | [8]
active: [13] 16.6 µM

CC[C@@H]1CN2CCc3c([nH]c4cccc(OC)c34)[C@@H]2C[C@@H]1/C(=C\OC)C(=O)OC
inactive: [10] | [8] | [13]
active: [2] 14.9 µM | [6] 23.5 µM | [9] 8.6 µM

C[C@]12CC(O)C3[C@@H](CCC4C[C@@H](O)CC[C@@]43CO)[C@@]1(O)CC[C@@H]2C1=CC(=O)OC1 (some centres not stated)
inactive: [4] | [7] | [13] | [9]
active: [10] 44 µM | [6] 13.2 µM

C/C=C/[C@@H]1[C@H]2C[C@@H](C)CC[C@@H]2C(C)=C[C@H]1C(=O)c1c(O)c(-c2ccc(O)cc2)c[nH]c1=O
inactive: [12] | [8]
active: [10] 22 µM | [2] 23.6 µM | [4] 6.68 µM | [9] 19.3 µM

C1=C2CCCN[C@H]2C2CC1[C@H]1CCCCN1C2 (some centres not stated)
not listed: [6] | [10]
inactive: all other assays above

CCCC[C@@H](C)/C=C1/CN2CCC[C@H]2[C@@](C)(O)[C@@H]1O
not listed: [9] | [10] | [13]
inactive: all other assays above

C=CC(C)(C)[C@@]12C[C@H]3C(=O)N/C(=C/c4cnc[nH]4)C(=O)N3[C@@H]1Nc1ccccc12
active: [7] 0.298 µM
not listed: [9] | [10] | [13]
inactive: all other assays above

CC[C@H](C)[C@H]1NC(=O)[C@@H](NC(=O)C(C)[C@H](O)C(C)C)[C@@H](C)OC(=O)C2COC(=O)CNC(=O)/C=C\[C@]3(CO3)[C@@H](C)Oc3ccc(cc3)[C@H](NC1=O)C(=O)N(C)C(Cc1ccccc1)C(=O)NC(C(C)O)C(=O)N2 (some centres not stated) (X2-T[d(aIle)][X3][ξNMeF][ξT][ξS]; ester 1-C; linker 3-6 via G)
not listed: [6] | [7] | [8] | [10]
inactive: all other assays above

C/C=C1/CN2CC[C@]34C(=C(C(=O)OC)[C@H]1C[C@H]23)Nc1ccccc14
active: [9] 19.3 µM
not listed: [3] | [6] | [12] | [13]
inactive: all other assays above

C=C[C@H]1CN2CCc3c([nH]c4cccc(OC)c34)[C@@H]2C[C@@H]1/C(=C\OC)C(=O)OC
active: [9] 17.2 µM
inactive: [10] | [1] | [3] | [5] | [12]

CC(C)CC1C(=O)O[C@H](C(C)C)C(=O)N(C)C(CC(C)C)C(=O)O[C@@H](C(C)C)C(=O)N(C)C(CC(C)C)C(=O)O[C@H](C(C)C)C(=O)N(C)C(CC(C)C)C(=O)O[C@@H](C(C)C)C(=O)N1C (some centres not stated)
active: [10] 4.4 µM | [2] 5.94 µM | [3] 6.68 µM | [4] 5.95 µM | [7] 0.747 µM
inactive: [12] | [13]

O[C@H]1C=C[C@@]23CCN(Cc4cc5c(cc42)OCO5)[C@@H]3C1
not listed: [5] | [7] | [10]
inactive: all other assays above

COC1C(O)C(C)OC(OC2C(Oc3cccc4c(O)c5c(=O)oc6ccc(C)c7c(=O)oc(c34)c5c67)OC(C)C(O)C2O)C1O (configuration not stated)
active: [3] 16.8 µM | [6] 9.35 µM | [8] 30.5 µM
inactive: [4] | [13] | [9]

CO[C@H]1C[C@H](O[C@H]2[C@@H](O)C[C@H](O[C@H]3CC[C@]4(C=O)[C@H]5CC[C@]6(C)C(C7=CC(=O)OC7)CC[C@]6(O)[C@@H]5CC[C@]4(O)C3)O[C@@H]2C)O[C@H](C)[C@H]1O[C@H]1C[C@@H](OC)[C@@H](O[C@@H]2O[C@H](CO)[C@@H](O)[C@H](O)[C@H]2O)[C@@H](C)O1 (some centres not stated)
active: [10] 44 µM | [1] 0.265 µM | [11] 0.374 µM | [6] 0.264 µM | [12] 0.166 µM | [8] 0.767 µM
inactive: [2] | [13] | [9]

CO[C@H]([C@@H](C)[C@H]1O[C@]1(C)C[C@H](C)/C=C/C=C(\C)[C@H]1O[C@@H](CC(=O)O)CC[C@@H]1C)[C@@H](C)O
active: [3] 0.0375 µM | [6] 0.0296 µM | [12] 0.0052 µM | [7] 0.0666 µM | [13] 0.0066 µM
inactive: [4] | [8] | [9]

CO[C@@]12c3c(C)cc(O)c4c(=O)occ(c34)C(=O)[C@@H]1[C@]13COC(=O)c4c(O)cc(C)c(c41)C(=O)[C@H]2[C@@H]3OC(C)=O
inactive: [1] | [2] | [3] | [11] | [6] | [12]
active: [10] 3.11 µM | [4] 18.8 µM | [7] 0.0075 µM

C[N+](C)(C)CCc1c[nH]c2ccccc12
not listed: [7] | [10]
inactive: all other assays above

C/C=C1/CN2CC[C@@]34c5ccccc5N(C)[C@@H]3[C@@H]2C[C@@H]1[C@H]4C(=O)OC
active: [9] 0.86 µM
not listed: [3] | [4] | [10] | [12]
inactive: all other assays above

COC1=C(C2=C(OC)C(=O)c3cc4c(c(O)c3C2=O)C(=O)O[C@H](C)C4)C(=O)c2c(cc3c(c2O)C(=O)O[C@H](C)C3)C1=O
active: [10] 3.3 µM | [4] 3.14 µM
not listed: [3] | [8] | [13]
inactive: all other assays above

CC[C@]12C=CCN3CC[C@]4(C(=C(C(=O)OC)C1)Nc1ccccc14)[C@@H]32
active: [7] 0.042 µM
not listed: [6] | [9] | [10]
inactive: all other assays above
